According to PubChem BioAssay (NCI):
About 83,000 compounds went through this panel and 20% of them were active in at least one assay; those are over-represented in the sample as a whole.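 Activity criterion: percent growth below 10, measured after cells in 96-well plates were exposed to a single compound concentration for 48 hours.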 The source made the active and inactive calls.

These compounds were tested on NCI-H226 lung (assay: NCI-60 one-dose screen, 48 h (100 = growth as untreated, 0 = no growth, -100 = all killed)). Conditions: 10 µM unless noted.

| SMILES | growth |
| --- | --- |
| COc1ccc(C2CC(c3ccc(OC)c(OC)c3)=NN2C(=O)c2cc(OC)c(OC)c(OC)c2)c(OC)c1 (stereo not given) | 76.4% (inactive) |
| CCOC(=O)c1c2c(c(C)n1Cc1ccc(OC)cc1)-c1nc(N)ncc1CC2 | 92.2% (inactive) |
| O=C1N(C2CCCCC2)C(=O)N1C1CCCCC1 | 46% (inactive) |
| O=c1ccn(C2OC(CO)C(O)C2F)c(=O)[nH]1 (stereo not given) | 101% (inactive) |
| CCCn1cnc2c1c(=O)n(CCCCC(C)=O)c(=O)n2C | 100% (inactive) |
| CCCCc1nc(Cl)c(CO)n1Cc1ccc(-c2ccccc2-c2nn[nH]n2)cc1 | 99.3% (inactive) |
| COc1ccc(C2CC(c3cccc(Nc4ccnc5cc(Cl)ccc45)c3)=NN2C=O)cc1 (stereo not given) | 46.3% (inactive) |
| O=c1c(O)cccn1CCCNCCCN(CCCn1cccc(O)c1=O)CCCn1cccc(O)c1=O | 95% (inactive) |
| COc1ccc2nc(-c3ccc(-n4cncc4-c4ccc(OC)c(N)c4)cc3)sc2c1 | 108% (inactive) |
| Cc1cc(NC(=O)Nc2cc(Cl)ccc2C)no1 | 105% (inactive) |
| O=C1NCN(c2ccccc2)C12CCN(CCCC(c1ccc(F)cc1)c1ccc(F)cc1)CC2 | 94.1% (inactive) |
| CCC(O)C(C)(C)C (stereo not given) | 106% (inactive) |
| COc1ncc(-c2ccc3nccc(C#CCN4CCN(S(C)(=O)=O)CC4)c3c2)cc1NS(=O)(=O)c1ccc(F)cc1F | 9.35% (active) |
| O=C(Nc1ccc(Cl)cc1)c1cc2c(cc1O)[nH]c1ccccc12 | 35.9% (inactive) |
| O=C1c2ccccc2C(=O)c2c1cccc2-n1nnc2ccccc21 | 103% (inactive) |
